Data taken from PubChem BioAssay (NCI).
Where “and” joins values, the source holds several entries; their conditions need not be identical. Identical values can stand only once. This is part of a sample that, as a whole, favours compounds with a hit. Of some 83,000 tested, about 20% had one in any assay.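 Treatment: one concentration, 48 hours, 96-well format. Scoring: percent growth, with anything below 10 considered active.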 Calls of active or inactive are those of the source.

Experiments:
Experiment in all cases: NCI-60 one-dose screen, 48 h (100 = growth as untreated, 0 = no growth, -100 = all killed)
Conditions in all cases: 10 µM unless noted
NCI-H23 lung = system: NCI-H23 lung
NCI-H226 lung = system: NCI-H226 lung
NCI-H322M lung = system: NCI-H322M lung
HOP-62 NSCLC = system: HOP-62 NSCLC
NCI-H460 lung = system: NCI-H460 lung
HOP-92 NSCLC = system: HOP-92 NSCLC
NCI-H522 lung = system: NCI-H522 lung
A549/ATCC NSCLC = system: A549/ATCC NSCLC
786-0 renal = system: 786-0 renal
COLO 205 colon = system: COLO 205 colon
DU-145 prostate = system: DU-145 prostate
K-562 leukemia = system: K-562 leukemia
MALME-3M melanoma = system: MALME-3M melanoma
MDA-MB-231 breast = system: MDA-MB-231 breast
RXF 393 renal = system: RXF 393 renal
SF-268 CNS = system: SF-268 CNS
SF-295 CNS = system: SF-295 CNS
SF-539 CNS = system: SF-539 CNS
UACC-257 melanoma = system: UACC-257 melanoma
M14 melanoma = system: M14 melanoma

Row | SMILES | growth (NCI-H23 lung) | growth (NCI-H226 lung) | growth (NCI-H322M lung) | growth (HOP-62 NSCLC) | growth (NCI-H460 lung) | growth (HOP-92 NSCLC) | growth (NCI-H522 lung) | growth (A549/ATCC NSCLC) | growth (786-0 renal) | growth (COLO 205 colon) | growth (DU-145 prostate) | growth (K-562 leukemia) | growth (MALME-3M melanoma) | growth (MDA-MB-231 breast) | growth (RXF 393 renal) | growth (SF-268 CNS) | growth (SF-295 CNS) | growth (SF-539 CNS) | growth (UACC-257 melanoma) | growth (M14 melanoma)
1 | CN(C)c1ccc(C(Cc2ccc3ccccc3n2)Cc2ccc3ccccc3n2)cc1 | 38.6% (inactive) and 65.5% (inactive) | 61.4% (inactive) and 71.9% (inactive) | 66.9% (inactive) and 86% (inactive) | 70.9% (inactive) and 84.4% (inactive) | 26.5% (inactive) and 73.7% (inactive) | -4.12% (active) and 50.7% (inactive) | 45.3% (inactive) and 90.3% (inactive) | 45% (inactive) and 91.1% (inactive) | 31.4% (inactive) and 90.9% (inactive) | 43.5% (inactive) | 81.9% (inactive) | 29.8% (inactive) and 85.6% (inactive) | 64.8% (inactive) and 106% (inactive) | 58.2% (inactive) and 64% (inactive) | 73.6% (inactive) and 85.5% (inactive) | 68.3% (inactive) and 95.3% (inactive) | 24.7% (inactive) and 64.9% (inactive) | 67.6% (inactive) and 106% (inactive) | 32.4% (inactive) and 99% (inactive) | 27.2% (inactive) and 75.5% (inactive)
2 | O=C(c1ccc(Cl)cc1)C(NCCO)c1ccc(Cl)cc1 (centres undefined) | 90.7% (inactive) and 90.4% (inactive) | 93.2% (inactive) and 106% (inactive) | 86.4% (inactive) and 93.6% (inactive) | 87.5% (inactive) | 100% (inactive) and 114% (inactive) | 72.9% (inactive) and 89.4% (inactive) | 92.8% (inactive) and 89.3% (inactive) | 96.8% (inactive) and 93.8% (inactive) | 97.8% (inactive) and 93.3% (inactive) | 112% (inactive) and 122% (inactive) | 108% (inactive) and 109% (inactive) | 90.3% (inactive) and 105% (inactive) | 90.2% (inactive) and 102% (inactive) | 96.3% (inactive) and 97.8% (inactive) | 94.9% (inactive) and 108% (inactive) | 99% (inactive) and 85.8% (inactive) | 96.8% (inactive) and 103% (inactive) | 114% (inactive) and 103% (inactive) | 100% (inactive) and 101% (inactive) | –
